LYPLA2 inh: LYPLA2 inhibitors, primary screen, counter-screen for PME1 inhibitor project, biochemical, fluorescence polarization, FP-Rh probe ABPP | Acyl-protein thioesterase 2 (Homo sapiens), O95372 | recombinant LYPLA2 | inhibition, % at 5.9 µM | 320,000 compounds, 0.38% hits;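 active means inhibition above the screen-wide mean plus 3 SD, limit set per campaign, cut at about 26% in these data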;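 further: 0% = LYPLA2 with DMSO and 100% = wells lacking LYPLA2 enzyme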
Target sequence (O95372 whole entry, looked up): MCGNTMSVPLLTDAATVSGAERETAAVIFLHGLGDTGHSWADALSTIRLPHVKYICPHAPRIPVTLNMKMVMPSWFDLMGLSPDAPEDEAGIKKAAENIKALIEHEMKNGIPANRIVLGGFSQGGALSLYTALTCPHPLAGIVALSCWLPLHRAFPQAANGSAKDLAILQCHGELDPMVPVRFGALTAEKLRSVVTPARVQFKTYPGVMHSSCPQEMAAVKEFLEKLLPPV
Fam108B inh: mouse Fam108B serine hydrolase inhibitors, primary screen, counter-screen for RBBP9 inhibitor project, biochemical, fluorescence polarization; recombinant Fam108B, FP-Rh probe fluorescence polarization; inhibition, % at 9.51 µM; 300,000 compounds, 0.33% hits; AID 1947, 2009;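 active means inhibition above the screen mean inhibition plus 3 SD, computed separately per campaign, cut at about 18% in these data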;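 further: inhibitors lower polarization as less probe binds the enzyme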
GSTO1 counter: inhibitors of recombinant GSTO1, primary screen, counter-screen for RBBP9 inhibitor project, biochemical, fluorescence polarization. Glutathione S-transferase omega-1 (Homo sapiens), P78417. activity-based probe fluorescence polarization. inhibition, % at 5.96 µM. 300,000 compounds, 1.1% hits. AID 1974, 2009;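 active means inhibition above the campaign mean inhibition plus 3 SD, cut at about 35% in these data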;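 further: 0% = GSTO1-1 with DMSO and 100% = wells lacking GSTO1-1 enzyme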
Target sequence (P78417 whole entry, looked up): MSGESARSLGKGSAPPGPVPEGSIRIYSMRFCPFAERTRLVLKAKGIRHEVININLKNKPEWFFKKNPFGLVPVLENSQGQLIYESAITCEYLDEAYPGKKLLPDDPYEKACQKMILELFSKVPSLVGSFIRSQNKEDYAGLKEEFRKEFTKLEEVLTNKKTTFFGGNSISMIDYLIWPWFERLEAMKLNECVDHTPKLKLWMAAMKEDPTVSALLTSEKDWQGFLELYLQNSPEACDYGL
PAD4 inh: human PAD4 inhibitors, primary screen, biochemical, fluorescence polarization, 1536-well format; Protein-arginine deiminase type-4 (Homo sapiens), Q9UM07; recombinant PAD4, RCA probe fluorescence polarization; inhibition, % at 6.36 µM; 330,000 compounds, 0.41% hits;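 active means percent inhibition above a cutoff equal to the mean of all tested compounds plus 3 SD, cut at about 15% in these data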;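 further: 0% = PAD4 with RCA probe and DMSO and 100% = probe without PAD4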
LYPLA1 counter: LYPLA1 inhibitors, primary screen, counter-screen for PME1 inhibitor project, biochemical, fluorescence polarization, FP-Rh probe ABPP; Acyl-protein thioesterase 1 (Homo sapiens), O75608; recombinant LYPLA1; inhibition, % at 5.9 µM; 320,000 compounds, 0.16% hits; AID 2174, 2009;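 active means inhibition above the mean of all tested compounds plus 3 SD, set per campaign, cut at about 14% in these data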;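 further: inhibitors block serine hydrolase probe labeling of LYPLA1 so polarization falls; 0% = enzyme with DMSO and 100% = wells lacking LYPLA1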
PME-1 primary: PME-1 inhibitors via competitive probe labeling, primary screen, biochemical, fluorescence polarization, FP-Rh probe, HTS; Protein phosphatase methylesterase 1 (Homo sapiens), Q9Y570; recombinant PME-1; inhibition, % at 5.9 µM; 320,000 compounds, 0.53% hits;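 active means inhibition above the campaign mean of all compounds plus 3 SD, cut at about 26% in these data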;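 further: competitive labeling of PME-1 active site by serine hydrolase directed probe; 0% = PME-1 with DMSO and 100% = wells lacking PME-1 enzyme; inhibitors block probe labeling so polarization falls and inhibition rises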
PAD4 confirm: human PAD4 inhibitors, confirmation, biochemical, fluorescence polarization; shares compounds with PAD4 inh; 1,200 compounds, 28% hits; recombinant PAD4, RCA probe fluorescence polarization; inhibition, % at 6.36 µM; AID 488796, 2010;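 active means mean inhibition across replicates above the hit cutoff set by the earlier primary screen, cut at about 15% in these data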;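 further: inhibitors block active-site labeling by the probe so polarization falls; 0% = PAD4 with probe and DMSO and 100% = probe without PAD4 enzyme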
* marks the source's active call; other numbers are inactive results; / = not tested or not shown; ! = not confirmed by another sample. A selection: hits, their analogues and other compounds. The true share with any hit is near 1.8%.

SMILES	LYPLA2 inh	Fam108B inh	GSTO1 counter	PAD4 inh	LYPLA1 counter	PME-1 primary	PAD4 confirm
CC1SC(=S)N(c2ccc(N(C)C)cc2)C1=O (stereo unspecified)	5	-4	15	15*	-3	3	3
C=CCC(CC=C)(NC(=O)c1ccccc1C)c1ccccc1	-6	-1	12	17*	-4	1	8
CCOC(=O)C1CCN(CC(=O)N2CCc3ccccc32)CC1	-1	2	-1	38*	3	2	2
Oc1ccc(NC(=S)Nc2ccccc2)cc1	-2	-2	8	21*!	-1	0	2
COc1ccc(C(=O)NCC2COc3ccccc3O2)cc1S(=O)(=O)N1CCOCC1 (stereo unspecified)	6	/	/	3	0	0	/
O=C(O)c1ccc2c3c(ncnc13)-c1ccccc1C2=O	4	6	18	85*	10	10	68*
O=c1c2ccccc2nnn1-c1ccc(Br)cc1	-1	-2	-1	-7	0	-4	/
CN1CCS/C1=C/C=C1/SC(=S)N(Cc2ccccc2)C1=O	8	18	-10	49*	10	14	0
COC(C(=O)Nc1ccnn1C1CCN(Cc2ccc(CO)o2)CC1)c1ccccc1 (stereo unspecified)	0	2	7	4	-1	0	/
COc1ccc2nc(C)cc(SCC(=O)N/N=C/c3cccc4ccccc34)c2c1	-4	-9	-9	-1	-3	-7	/
O=C1c2ccccc2C(=O)C12OC2c1ccc(Cl)cc1Cl (stereo unspecified)	-3	3	25	36*	3	2	40*
COc1ccc(CC(=O)N/N=C/c2ccc(C)s2)cc1	2	-1	-1	0	-1	1	/
O=C(Oc1cccc(-c2cnc3ccccc3n2)c1)c1ccco1	-3	-3	13	24*	-2	-2	19*
COCCN(C(=S)Nc1c(C)cccc1C)C(C)c1cccs1 (stereo unspecified)	-2	3	2	4	-1	3	/
O=c1cc(-c2ccc(Br)cc2)[nH][nH]1	2	5	24	56*	-1	2	-1
Nc1c(C(=O)N/N=C/c2cccnc2)oc2nc(-c3ccco3)cc(-c3ccco3)c12	-9	0	9	-3	-2	7	/
Cc1cc(O)c(Sc2ncn[nH]2)cc1NS(=O)(=O)c1ccc(Cl)cc1	-5	/	/	0	-7	-2	/
Cc1cc(C)c(NC(=O)CSc2nc3ncc(Br)cc3[nH]2)c(Cl)c1	-1	-7	22	5	-3	-3	/
Brc1ccc(-c2nc(-c3ccncc3)no2)o1	8	2	7	15*	2	0	4
CCOC(=O)CNC(=O)c1sc(NC(=O)c2cccc(F)c2)nc1C	2	1	1	25*	0	-2	2
O=C(NCC1COc2ccccc2O1)C1CCC(CNc2c(N3CCCCC3)c(=O)c2=O)CC1 (stereo unspecified)	6	5	0	-2	5	1	/
CCCCn1[nH]c(-c2ccccc2)cc1=O	5	2	57*	45*	0	-12	-5
O=C(Cc1cccc(NC(=O)C2CCCN(C(=O)C3CCCCC3)C2)c1)Nc1cccc(C(=O)N2CCCC2)c1 (stereo unspecified)	6	/	/	-1	0	5	/
Cc1ccc2nc(/C(C#N)=C/c3cn[nH]c3-c3ccc(F)cc3)[nH]c2c1	-21	-1	-31	-8	-22	-23	/
CC(=O)N1CC[n+]2c(-c3ccc(Cl)cc3Cl)csc21	4	-2	4	16*	-2	6	5
SMILES	LYPLA2 inh	Fam108B inh	GSTO1 counter	PAD4 inh	LYPLA1 counter	PME-1 primary	PAD4 confirm
COc1cc2oc(=O)ccc2cc1[C@H](O)[C@@H](O)C(C)(C)O	5	/	/	45*	1	6	2
O=C(COC(=O)c1ccc(S(=O)(=O)C(F)F)cc1)Nc1ccccc1C(=O)NC1CC1	9	/	/	15*	3	6	4
Cc1cc(O)c(C=Nc2ccc(N3CCOCC3)cc2)c(C)c1Cl	1	-7	3	28*	2	0	2
COc1ccc(/C=N/Nc2nnc(C)n2N)cc1OC(C)=O	2	-6	30	45*	2	2	5
CN1CC=C2C(C#N)=C(N)C(C#N)(C#N)C(c3ccsc3)C2C1 (stereo unspecified)	4	0	-1	15*	4	-2	6
Cc1ccc(NC(=O)CSc2nncc3ccccc23)cc1	-1	3	7	16*	-3	-9	10
CC(C)c1ccc(N(C(=O)c2cc3ccccc3oc2=O)C2C=CS(=O)(=O)C2)cc1 (stereo unspecified)	1	1	4	17*	-4	-4	-5
Cc1cc(NC(=O)c2cc(C(C)C)on2)no1	4	8	16	0	4	-5	/
COc1ccc(CCNC(=O)COC(=O)c2ccc(C)s2)cc1	3	/	/	81*	0	5	-4
O=C(NNc1c(Cl)cncc1Cl)c1cccs1	-2	4	5	2	2	-6	/
COCCCNc1nc2ccccc2nc1NS(=O)(=O)c1cccs1	-4	-2	-4	16*	-1	2	-11
COC(=O)N1C(=O)[C@@](c2ccccc2)(C(C)C)N1C(=O)OC	3	1	3	-3	0	11	/
CC1=C(Nc2ccc(C(=O)O)cc2)C(=O)c2ccccc2C1=O	-3	2	30	0	-7	0	/
Cc1cc2c3c(c1)C1(SCC(=O)N1c1ccc(F)cc1)C(=O)N3C(C)(C)CC2C (stereo unspecified)	6	-1	-12	15	1	-1	/
Cc1ccc(-c2nnc(-c3ccncc3)n2-c2ccc(C)cc2)cc1	0	1	5	-4	2	4	/
COCCNC(=O)c1ccc2c(c1)S(=O)(=O)c1cc(Cl)ccc1C2=O	5	/	/	-4	2	6	/
Cc1nnc(N/N=C/c2ccco2)n1N	3	0	38*	23*	1	1	-1
CC(C)CCn1c(=O)c2ccccc2n2c(CN3CCCC3)nnc12	5	-4	9	-8	0	0	/
